Among the data in PubChem BioAssay (NCI) are growth inhibition values, retold here.

About 79,000 compounds went through this panel and 15% of them were active in at least one assay; those are over-represented in the sample as a whole. Unmarked numbers belong to inactive results. Active and inactive are the calls of the source. Rule as the data show it: active = growth inhibition above about 70%; inactive = the rest.

Experiment [1] is described as follows: NCI Yeast Anticancer Drug Screen. Data for the rad50 strain (AID 155).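 Also: 0% = growth of vehicle-only cultures of the same strain.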 Particulars: S. cerevisiae rad50 strain growth inhibition; at 50.0 µM; hits give high values. Put shortly: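 Genetically altered yeast (DNA repair pathway); compound treatment; growth inhibition vs vehicle ctrl.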
The nature of experiment [2]: NCI Yeast Anticancer Drug Screen. Data for the mec2-1 strain (AID 157). Particulars: S. cerevisiae mec2-1 strain, at 50.0 µM, hits give high values. Put shortly:
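Yeast mec2-1 mutant treated with compound. Readout: growth inhibition vs vehicle controls.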

A short description of experiment [3]: NCI Yeast Anticancer Drug Screen. Data for the sgs1 mgt1 strain (AID 161).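 Also: 0% = growth of cultures given vehicle only.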 As to conditions: S. cerevisiae sgs1 mgt1 strain, at 50.0 µM, hits give high values. Put shortly:
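Genetically altered yeast, compound exposure, growth inhibition relative to vehicle.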

Experiment [4] in a line: NCI Yeast Anticancer Drug Screen. Data for the cln2 rad14 strain (AID 165).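 Also: 0% = growth equal to vehicle treated cultures.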 As to conditions: S. cerevisiae cln2 rad14 strain, at 50.0 µM, hits give high values. Put shortly:
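cln2 rad14 yeast strain; compound exposure; growth inhibition read vs vehicle controls.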

Experiment [5] in a line: NCI Yeast Anticancer Drug Screen. Data for the bub3 strain (AID 167). Particulars: S. cerevisiae bub3 mutant strain, at 50.0 µM, hits give high values. Put shortly:
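Yeast carrying a defined mutation is treated with each compound, and growth is compared with that of vehicle-exposed cells to give inhibition.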

Experiment [6] is described as follows: NCI Yeast Anticancer Drug Screen. Data for the mlh1 rad18 strain (AID 175). Particulars: S. cerevisiae mlh1 rad18 strain growth inhibition; at 50.0 µM; hits give high values. Put shortly: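 Yeast w/ defined DNA-repair lesions; compound exposure; growth vs vehicle controls → % inhibition.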

With `NC(CC(=O)O)CC(=O)O`, the growth inhibition in experiment [1] is 12.9%; in experiment [2], 2.6%; in experiment [3], 1.8%; in experiment [4], 14.7%; in experiment [5] it was 5.65%; in experiment [6], 17.8%.

Consider `O=C1OC2C(O)C(N(O)c3ccccc3)OC2[C@@H]1O` (stereo partly specified), for which the growth inhibition in experiment [1] was 1.85%; in experiment [2] it was 17.5%; in experiment [3], 21.9%; in experiment [4], 9.2%; in experiment [5] it was 21.8%; in experiment [6], 15.1%.

Consider `Cc1cc2ncn(C3CCCCO3)c2cc1C` (stereo unspecified), for which the growth inhibition in experiment [1] is 8.25%; in experiment [2], -10.8%; in experiment [3], -9.4%; in experiment [4], 13.3%; in experiment [5] it was 3.85%; in experiment [6], -26.4%.

As for `CC(=O)NCCc1ccc2c(c1)[nH]c1ccccc12`, the growth inhibition in experiment [1] was -1.9%; in experiment [2], -36%; in experiment [3], -8.75%; in experiment [4] it was 12.6%; in experiment [5], -17.1%; in experiment [6], -8.05%.

In the case of `CCCCCCCCCCCO`, the growth inhibition in experiment [1] was -5.75%; in experiment [2], -13.2%; in experiment [3], -3.8%; in experiment [4], -6.8%; in experiment [5] it was 2.15%; in experiment [6], -18.8%.

As to `O=C(Nc1ccc(Cl)c(Cl)c1)OCCN1CCOCC1`, the growth inhibition in experiment [1] was 82.3% (active); in experiment [2], 97.2% (active); in experiment [3], 94% (active); in experiment [4], 67.2%; in experiment [5] it was 91.2% (active); in experiment [6] it was 92.8% (active).

Consider `O=C(/C=C/c1c[nH]c2ccccc12)c1ccccc1[N+](=O)[O-]`, for which the growth inhibition is 5.45% in experiment [1]; 9.75% in experiment [2]; 7.55% in experiment [3]; -7.7% in experiment [4]; 7.6% in experiment [5]; -7% in experiment [6].

`NC(Cc1c[nH]c2ccc(Br)cc12)C(=O)O` (stereo unspecified): the growth inhibition is -29.4% in experiment [1]; -26.7% in experiment [2]; -17.9% in experiment [3]; 5.4% in experiment [4]; -29.8% in experiment [5]; -38.1% in experiment [6].

For `O=c1c2cc([N+](=O)[O-])ccc2n2n1Cc1ccccc1CC2`, the growth inhibition in experiment [1] was -12.8%; in experiment [2] it was -0.9%; in experiment [3], -6.5%; in experiment [4], 21.5%; in experiment [5], 18.5%; in experiment [6], -16.4%.

For the compound `CC(=O)S`, the growth inhibition in experiment [1] is -36.5%; in experiment [2], -18.4%; in experiment [3], -11.9%; in experiment [4] it was -24.2%; in experiment [5], 6.35%; in experiment [6] it was 5.7%.

Turning to `COc1ccc(/C=C2/CCOC2=O)cc1`, the growth inhibition in experiment [1] is 44.1%; in experiment [2] it was 18.7%; in experiment [3], 11.4%; in experiment [4], -9.3%; in experiment [5], -2.6%; in experiment [6], 28.8%.

Consider `Cc1cc(N)c(N=Cc2ccccc2[N+](=O)[O-])cc1C`, for which the growth inhibition was 26.2% in experiment [1]; 11.5% in experiment [2]; 39.8% in experiment [3]; -58.8% in experiment [4]; 24.8% in experiment [5]; 20.9% in experiment [6].

For the compound `CCNC(=O)COc1ccc(Cl)cc1C(C)C`, the growth inhibition is -2.65% in experiment [1]; 7.75% in experiment [2]; 15.4% in experiment [3]; 18.8% in experiment [4]; -0.8% in experiment [5]; 0.7% in experiment [6].

`CN(/N=C/C=N/N(C)C1=NCCCCN1)C1=NCCCCN1`: the growth inhibition in experiment [1] is -13.6%; in experiment [2] it was -11.3%; in experiment [3], -22.2%; in experiment [4], 0.7%; in experiment [5], 7.55%; in experiment [6] it was -11.8%.

As for `O=C(CC/C(CC(=O)c1ccc(Cl)cc1)=N\O)Nc1cccc(Cl)c1`, the growth inhibition in experiment [1] is -31.9%; in experiment [2], -2.4%; in experiment [3], -6.45%; in experiment [4], -3.85%; in experiment [5], 0.7%; in experiment [6] it was -11.6%.

Regarding `Cc1cc(-c2cc(C)on2)no1`, the growth inhibition in experiment [1] is -44.7%; in experiment [2], -2.75%; in experiment [3] it was -15.9%; in experiment [4], -30.1%; in experiment [5], -6.15%; in experiment [6], -3.25%.

For `O=C(Cc1cccc2ccccc12)NO`, the growth inhibition is 18.3% in experiment [1]; 5.05% in experiment [2]; 6.7% in experiment [3]; -32.3% in experiment [4]; -28.4% in experiment [5]; 11.6% in experiment [6].

On to `CC(C)C(NC(=O)CI)C(=O)Nc1ccc(C(=O)O)c(O)c1` (stereo unspecified), for which the growth inhibition in experiment [1] was 24.2%; in experiment [2], 20.5%; in experiment [3] it was 5.7%; in experiment [4], -11.6%; in experiment [5] it was 7.1%; in experiment [6], 24.1%.

Consider `COc1cc2c(cc1OC)C1(CCCl)C3CC4C(=CCOC5CC(=O)N2C1C54)CN3C(=O)Cc1ccccc1` (stereo unspecified), for which the growth inhibition in experiment [1] was 40.2%; in experiment [2], 4.95%; in experiment [3], 16.4%; in experiment [4] it was 11.2%; in experiment [5], 5.9%; in experiment [6], 23.6%.

For `N#CCCN(CCC#N)Cc1ccc2c(O)c(CN(CCC#N)CCC#N)ccc2c1O`, the growth inhibition in experiment [1] was 23.8%; in experiment [2] it was 7.35%; in experiment [3], 3.35%; in experiment [4], -1.65%; in experiment [5], -0.15%; in experiment [6] it was 3.65%.

Take `c1ccc(N(c2ccccc2)C(c2ccccc2)(c2ccccc2)c2ccccc2)cc1`: the growth inhibition was 12.6% in experiment [1]; -2.65% in experiment [2]; 1.1% in experiment [3]; -36.3% in experiment [4]; -0.85% in experiment [5]; 7.85% in experiment [6].
